The results in this text go back to PubChem BioAssay (NCATS).

A number with no mark means an inactive call. Records with an inconclusive call do not appear. The source made the active and inactive calls.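 How the source made its calls, unless noted: active means compounds whose dose series gives a full or clear partial fitted curve of increased nuclear translocation; inconclusive means weak partial curve or effect only at the top dose; inactive means no dose-dependent translocation response.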

System in one experiment: not listed separately
Put plainly: Stat Signaling Pathway (AID 446; active means well fitted curve in either direction with a large enough effect, not every such curve was filed as active;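 further: ME-180 cervical cancer cells given 40 pM IL-6 alongside compound; SIE-controlled beta-lactamase reporter measured as 460/530 nm FRET emission ratio; on the % scale 0 is the no-effect control and ±100 the full control effect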). The note with it: ME-180 (cervical carcinoma) SIE beta-lactamase reporter, IL-6 stimulated, 5 h; at 17.2 µM (top of the series) unless noted. The essentials: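 IL-6/STAT signaling read in ME-180 cells via an SIE beta-lactamase reporter. Stimulus was 40 pM IL-6 (its AC50) for 5 hrs, so both activation and inhibition register.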
As to `CCOC(=O)c1c(C)n(C)c2ccc(O)c(CN3CCCCC3)c12`, the activity, negative = inhibition was 18.3%.

Regarding `COC(=O)c1[nH]c2cc(OC)ccc2c1NC(=O)CN1CCN(c2cccc(C)c2)C(C)C1` (stereo not given), the activity, negative = inhibition was -21.4%.

For the compound `COC(=O)c1cccc(Nc2cc(C)nc(-c3ccccc3O)n2)c1`, the activity, negative = inhibition is -15.1%.

For `CCN(CC)CCOC(=O)c1c(C)n(C)c2ccc(OC)cc12`, the activity, negative = inhibition was 11.9%.

With `Fc1ccccc1-c1nc(N2CCCCC2)c2ccccc2n1`, the activity, negative = inhibition was -21.5%.

With `COc1cc(C(=O)OCCN2CCCCC2)ccc1O`, the activity, negative = inhibition was 4.68%.

For the compound `Fc1ccc2[nH]c3c(N4CCN(c5ccccc5)CC4)ncnc3c2c1`, the activity, negative = inhibition is -93.2% (active).

Take `CCOC(=O)c1[nH]c2ccc(Br)cc2c1NC(=O)CCN1CCC(C(=O)OCC)CC1`: the activity, negative = inhibition is -11%.

Consider `Cc1ccccc1-n1c(=O)/c(=C\c2ccco2)s/c1=C(/C#N)C(=O)Nc1ccccc1`, for which the activity, negative = inhibition was -25.9%.

In the case of `Cc1cc(C)n(S(=O)(=O)/C=C/c2ccccc2)n1`, the activity, negative = inhibition is -7.25%.

With `N#Cc1ccc(-c2ccco2)nc1SCC(=O)c1ccc(Cl)cc1`, the activity, negative = inhibition was -9.2%.

`Cc1nc(SCC(=O)c2ccccc2)c(C#N)c(-c2ccco2)c1C(=O)NCc1ccco1`: the activity, negative = inhibition was -21.3%.

As for `CCOc1ccc(/C(O)=C2/C(=O)C(=O)N(c3cc(C)on3)C2c2ccc(C(=O)OC)cc2)cc1` (stereo not given), the activity, negative = inhibition is -18.4%.

For `COc1ccc(CCn2c(C)cc3c(c2=O)C(c2ccc4c(c2)OCO4)C(C#N)=C(N)O3)cc1OC` (stereo not given), the activity, negative = inhibition was -21.6%.

`COc1ccc(C(=O)CCN2CCCCCC2)cc1`: the activity, negative = inhibition is -28.1%.

With `CCCOC(=O)CSC1=C(C#N)C(c2ccccc2OCC)C(C#N)C(=O)N1` (stereo not given), the activity, negative = inhibition was -11.2%.

As for `O=c1c2sc3nc(N4CCOCC4)c4c(c3c2ncn1Cc1ccco1)CCCC4`, the activity, negative = inhibition was -14.9%.

With `N#Cc1nc(COc2ccc(Br)cc2)oc1N1CCCC1`, the activity, negative = inhibition was 3.52%.

As for `C=CCc1cccc(CNc2nc3ccccc3n2C(C)C)c1O`, the activity, negative = inhibition was -22.2%.

On to `CC1(C)Cc2c(c(N3CCOCC3)nc3sc4c(NCc5ccco5)nnnc4c23)CS1`, for which the activity, negative = inhibition was -26.9%.

Regarding `N#CC1=C(SCc2ccccc2)NC2=C(C(=O)CCC2)C1c1ccc2c(c1)OCO2` (stereo not given), the activity, negative = inhibition is -5.66%.

As to `COc1ccc(C(=O)C(CN2CCCC2)c2ccccc2)cc1` (stereo not given), the activity, negative = inhibition is -8.3%.

Take `COc1ccc(CNc2oc(COc3ccc(Cl)cc3)nc2C#N)cc1`: the activity, negative = inhibition was -26.7%.

For the compound `CCCCc1ccc(NC(=O)CSC2=C(C#N)C(c3ccco3)C3=C(CCCC3=O)N2)cc1` (stereo not given), the activity, negative = inhibition is -23.6%.

As for `COc1cc(C2C(C#N)=C(N)Oc3cc(N)ccc32)cc(OC)c1OC` (stereo not given), the activity, negative = inhibition was -20.2%.

Turning to `CCc1[nH]nc2c1C(c1ccc(Br)s1)C(C#N)=C(N)O2` (stereo not given), the activity, negative = inhibition is -17.3%.

In the case of `C=CCOc1nc(-c2ccncc2)nc2ccccc12`, the activity, negative = inhibition is 12.7%.

Consider `COCc1[nH]nc2c1C(c1sccc1C)C(C#N)=C(N)O2` (stereo not given), for which the activity, negative = inhibition is -24.3%.

Turning to `CN(C)c1nc(OCCNC(=O)Nc2ccccc2)nc(N(C)C)n1`, the activity, negative = inhibition was -7.19%.

With `COc1cccc(-c2nc(N3CCCCC3C)c3ccccc3n2)c1O` (stereo not given), the activity, negative = inhibition was -21.7%.

In the case of `Nc1c2c(nc3ccccc13)N(c1ccccc1)CC2`, the activity, negative = inhibition is 9.15%.

In the case of `CCOC(=O)C1CCN(c2nc3ccccc3nc2C(C#N)C(=O)NCCc2ccccc2)CC1` (stereo not given), the activity, negative = inhibition is -24.6%.

With `Clc1ccccc1CN(Cc1ccccc1)c1ncnc2nc[nH]c12`, the activity, negative = inhibition was -10.3%.

As for `COc1cccc(-c2nc(N3CCN(Cc4ccccc4)CC3)c3ccccc3n2)c1O`, the activity, negative = inhibition was 9.62%.

Turning to `N#C/C(=N\O)c1nc(-c2ccccc2)cs1`, the activity, negative = inhibition is 9.7%.

For the compound `CCOc1ccc(C2=Nn3c(nnc3-c3ccccc3OC)SC2)cc1`, the activity, negative = inhibition was -10.6%.

As for `N#Cc1nc(-c2ccc(Cl)cc2)oc1N1CCCCC1`, the activity, negative = inhibition is 2.4%.

As for `CCOC(=O)N1CCN(c2ncnc3c2[nH]c2ccc(OC)cc23)CC1`, the activity, negative = inhibition was -22.9%.

For `CCCOc1ccc(Cl)cc1CN1CCOCC1`, the activity, negative = inhibition is 8.53%.

For the compound `CC(C)OC(=O)c1c2nc3ccccc3nc2n2c1[nH]c(=O)c1ccccc12`, the activity, negative = inhibition is -17%.

The target of another experiment is Glucocorticoid receptor (Homo sapiens) (UniProt P04150). Description: GR-GFP Redistribution (AID 450). Further: potency means the concentration at half of the fitted maximal effect. The note with it: U2OS GR-GFP nuclear translocation, laser cytometry, 2 h; series mostly up to 20.6 µM.
Chain of Glucocorticoid receptor (Homo sapiens) (P04150 whole entry, looked up): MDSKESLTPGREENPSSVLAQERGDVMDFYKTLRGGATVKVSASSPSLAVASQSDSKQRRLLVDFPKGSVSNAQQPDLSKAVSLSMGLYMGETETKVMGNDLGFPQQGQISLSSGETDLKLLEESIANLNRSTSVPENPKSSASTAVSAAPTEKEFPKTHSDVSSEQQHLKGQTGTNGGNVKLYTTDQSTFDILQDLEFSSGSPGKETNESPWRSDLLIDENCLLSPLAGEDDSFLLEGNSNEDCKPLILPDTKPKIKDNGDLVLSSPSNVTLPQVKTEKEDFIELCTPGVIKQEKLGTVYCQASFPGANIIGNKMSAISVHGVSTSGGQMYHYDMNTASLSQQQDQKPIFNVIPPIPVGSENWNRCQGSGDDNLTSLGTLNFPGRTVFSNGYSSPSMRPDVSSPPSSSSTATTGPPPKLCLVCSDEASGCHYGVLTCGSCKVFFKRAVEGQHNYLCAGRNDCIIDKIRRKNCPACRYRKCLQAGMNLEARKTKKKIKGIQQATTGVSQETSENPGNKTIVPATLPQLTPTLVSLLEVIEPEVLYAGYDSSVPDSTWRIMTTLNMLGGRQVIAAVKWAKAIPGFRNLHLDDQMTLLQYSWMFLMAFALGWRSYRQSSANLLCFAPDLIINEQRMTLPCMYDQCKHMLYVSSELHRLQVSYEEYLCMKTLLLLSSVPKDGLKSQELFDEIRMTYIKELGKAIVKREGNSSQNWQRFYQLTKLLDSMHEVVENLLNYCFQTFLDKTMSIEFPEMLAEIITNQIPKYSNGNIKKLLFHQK
As for `CCOC(=O)c1c(C)n(C)c2ccc(O)c(CN3CCCCC3)c12`, the Potency is above 20.6 µM.

Regarding `COC(=O)c1[nH]c2cc(OC)ccc2c1NC(=O)CN1CCN(c2cccc(C)c2)C(C)C1` (stereo not given), the Potency is above 20.6 µM.

With `COC(=O)c1cccc(Nc2cc(C)nc(-c3ccccc3O)n2)c1`, the Potency is above 20.6 µM.

On to `CCN(CC)CCOC(=O)c1c(C)n(C)c2ccc(OC)cc12`, for which the Potency is above 20.6 µM.

For the compound `Fc1ccccc1-c1nc(N2CCCCC2)c2ccccc2n1`, the Potency was above 20.6 µM.

Turning to `COc1cc(C(=O)OCCN2CCCCC2)ccc1O`, the Potency is above 20.6 µM.

On to `Fc1ccc2[nH]c3c(N4CCN(c5ccccc5)CC4)ncnc3c2c1`, for which the Potency is above 20.6 µM.

Turning to `CCOC(=O)c1[nH]c2ccc(Br)cc2c1NC(=O)CCN1CCC(C(=O)OCC)CC1`, the Potency was above 20.6 µM.

Turning to `Cc1ccccc1-n1c(=O)/c(=C\c2ccco2)s/c1=C(/C#N)C(=O)Nc1ccccc1`, the Potency was above 20.6 µM.

As to `Cc1cc(C)n(S(=O)(=O)/C=C/c2ccccc2)n1`, the Potency is above 20.6 µM.

`N#Cc1ccc(-c2ccco2)nc1SCC(=O)c1ccc(Cl)cc1`: the Potency was above 20.6 µM.

For the compound `Cc1nc(SCC(=O)c2ccccc2)c(C#N)c(-c2ccco2)c1C(=O)NCc1ccco1`, the Potency was above 20.6 µM.

Turning to `CCOc1ccc(/C(O)=C2/C(=O)C(=O)N(c3cc(C)on3)C2c2ccc(C(=O)OC)cc2)cc1` (stereo not given), the Potency was above 20.6 µM.

As for `COc1ccc(CCn2c(C)cc3c(c2=O)C(c2ccc4c(c2)OCO4)C(C#N)=C(N)O3)cc1OC` (stereo not given), the Potency is above 20.6 µM.

Turning to `COc1ccc(C(=O)CCN2CCCCCC2)cc1`, the Potency was above 20.6 µM.

`CCCOC(=O)CSC1=C(C#N)C(c2ccccc2OCC)C(C#N)C(=O)N1` (stereo not given): the Potency was above 20.6 µM.

As to `O=c1c2sc3nc(N4CCOCC4)c4c(c3c2ncn1Cc1ccco1)CCCC4`, the Potency is above 20.6 µM.

In the case of `N#Cc1nc(COc2ccc(Br)cc2)oc1N1CCCC1`, the Potency was above 20.6 µM.

On to `C=CCc1cccc(CNc2nc3ccccc3n2C(C)C)c1O`, for which the Potency is above 20.6 µM.

Regarding `CC1(C)Cc2c(c(N3CCOCC3)nc3sc4c(NCc5ccco5)nnnc4c23)CS1`, the Potency is above 20.6 µM.

Consider `N#CC1=C(SCc2ccccc2)NC2=C(C(=O)CCC2)C1c1ccc2c(c1)OCO2` (stereo not given), for which the Potency is above 20.6 µM.

Consider `COc1ccc(C(=O)C(CN2CCCC2)c2ccccc2)cc1` (stereo not given), for which the Potency is above 20.6 µM.

In the case of `COc1ccc(CNc2oc(COc3ccc(Cl)cc3)nc2C#N)cc1`, the Potency was above 20.6 µM.

Take `CCCCc1ccc(NC(=O)CSC2=C(C#N)C(c3ccco3)C3=C(CCCC3=O)N2)cc1` (stereo not given): the Potency was above 20.6 µM.

For the compound `COc1cc(C2C(C#N)=C(N)Oc3cc(N)ccc32)cc(OC)c1OC` (stereo not given), the Potency was above 20.6 µM.

For `CCc1[nH]nc2c1C(c1ccc(Br)s1)C(C#N)=C(N)O2` (stereo not given), the Potency was above 20.6 µM.

Consider `C=CCOc1nc(-c2ccncc2)nc2ccccc12`, for which the Potency is above 20.6 µM.

`COCc1[nH]nc2c1C(c1sccc1C)C(C#N)=C(N)O2` (stereo not given): the Potency was above 20.6 µM.

In the case of `CN(C)c1nc(OCCNC(=O)Nc2ccccc2)nc(N(C)C)n1`, the Potency was above 20.6 µM.

On to `COc1cccc(-c2nc(N3CCCCC3C)c3ccccc3n2)c1O` (stereo not given), for which the Potency is above 20.6 µM.

Consider `Nc1c2c(nc3ccccc13)N(c1ccccc1)CC2`, for which the Potency is above 20.6 µM.

`CCOC(=O)C1CCN(c2nc3ccccc3nc2C(C#N)C(=O)NCCc2ccccc2)CC1` (stereo not given): the Potency is above 20.6 µM.

For the compound `Clc1ccccc1CN(Cc1ccccc1)c1ncnc2nc[nH]c12`, the Potency was above 20.6 µM.

For the compound `COc1cccc(-c2nc(N3CCN(Cc4ccccc4)CC3)c3ccccc3n2)c1O`, the Potency is above 20.6 µM.

Turning to `N#C/C(=N\O)c1nc(-c2ccccc2)cs1`, the Potency was above 20.6 µM.

With `CCOc1ccc(C2=Nn3c(nnc3-c3ccccc3OC)SC2)cc1`, the Potency was above 20.6 µM.

As to `N#Cc1nc(-c2ccc(Cl)cc2)oc1N1CCCCC1`, the Potency was above 20.6 µM.

Turning to `CCOC(=O)N1CCN(c2ncnc3c2[nH]c2ccc(OC)cc23)CC1`, the Potency is above 20.6 µM.

As to `CCCOc1ccc(Cl)cc1CN1CCOCC1`, the Potency was above 20.6 µM.

Turning to `CC(C)OC(=O)c1c2nc3ccccc3nc2n2c1[nH]c(=O)c1ccccc12`, the Potency is above 20.6 µM.
